Measured values from PubChem BioAssay (NCATS).
Several values for one entry are separate records, joined by “and”; a condition that tells them apart may be missing. Identical values can stand only once. Results filed as inconclusive are left out. Unmarked numbers belong to inactive results. Activity calls are given as the source filed them. Calls come from the whole dose curve; as a rule, active = well fitted inhibition curve with a large enough effect in the repeat runs; inconclusive = weak or mixed curves; inactive = flat fitted curve, though single readings scatter. Peptide text beside a SMILES is read from it.

These compounds were tested against Cytochrome P450 2D6 (Homo sapiens) (UniProt P10635) (assay: Cytochrome P450 family 2 subfamily D member 6 (CYP2D6) small molecule antagonists: luciferase biochemical (cell-free) qHTS assay (AID 1645840; note: nearly all actives have a fitted effect of over 55% in size)). Details: P450-Glo CYP2D6 enzyme, luciferin luminescence, 1 h; series mostly up to 57.4 µM; activity change, negative = inhibition: at the top concentration.
Protocol: National Center for Advancing Translational Sciences [NCATS] Assay Overview: Cytochrome P450 (CYP) enzymes are membrane-bound hemeproteins that play a key role in metabolism of drugs and xenobiotics. Assaying the effect of chemicals on CYP isozymes is useful to minimize the adverse drug reactions and toxicities in drug development process. Chemical compounds were tested for their effect on CYP enzyme activities by using P450-Glo (TM) screening systems (Promega Corporation, Madison, WI). These systems provide a luminescent method containing proluciferin substrates and are converted to luciferin products by CYP isozymes. The luciferin products formed are detected with a luciferin detection reagent, and the amount of light produced is proportional to CYP activity. P450-Glo (TM) CYP2D6 screening system (Catalog. No. V9890) was used to detect the compounds that interfere in CYP2D6 activity.
Assay Protocol Summary: Two ul of enzyme-substrate mix was dispensed into medium binding white/solid 1536-well plates (Greiner Bio-One North America Inc., Monroe, NC) using a Flying Reagent Dispenser (FRD, Aurora Discovery, San Diego, CA). […] The assay plates were incubated at room temperature for 10 min. Then 2 ul of NADPH regeneration solution was added to each well of the assay plates using an FRD and incubated at room temperature for 1 h. The reaction was stopped by adding 4 ul of detection reagent using an FRD and after 20 min incubation at room temperature, the luminescence signal was measured using a ViewLux plate reader (Perkin Elmer, Shelton, CT). Data were expressed as relative luminescence units.
% is set by controls: 0 for no effect and ±100 for the full control effect; potency is the fitted concentration of half-maximal effect.

Chain of Cytochrome P450 2D6 (Homo sapiens) (P10635 whole entry, looked up): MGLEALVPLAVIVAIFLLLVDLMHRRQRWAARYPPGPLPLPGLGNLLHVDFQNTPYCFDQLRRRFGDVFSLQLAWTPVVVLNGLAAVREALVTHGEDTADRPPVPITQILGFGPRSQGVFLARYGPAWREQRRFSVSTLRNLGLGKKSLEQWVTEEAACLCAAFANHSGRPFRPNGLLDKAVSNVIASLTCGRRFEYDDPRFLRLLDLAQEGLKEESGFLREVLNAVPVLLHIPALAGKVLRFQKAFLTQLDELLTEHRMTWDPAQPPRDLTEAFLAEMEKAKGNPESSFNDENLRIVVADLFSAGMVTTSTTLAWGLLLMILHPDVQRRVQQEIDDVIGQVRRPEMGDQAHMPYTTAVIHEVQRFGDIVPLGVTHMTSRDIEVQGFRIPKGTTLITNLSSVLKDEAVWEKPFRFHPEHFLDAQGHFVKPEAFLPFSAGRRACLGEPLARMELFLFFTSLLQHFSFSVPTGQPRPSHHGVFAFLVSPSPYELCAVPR

| Structure (SMILES) | activity change, negative = inhibition | Potency |
| --- | --- | --- |
| NC(=O)Cc1cccc(C(=O)c2ccccc2)c1N | -1.34% |  |
| Cc1cc2c(s1)Nc1ccccc1N=C2N1CCN(C)CC1 |  | inactive |
| CCN(CC)CCOc1ccc(Cc2ccccc2)cc1 |  | 6.17 µM (active) |
| O=C(NC(Cc1cc(=O)[nH]c2ccccc12)C(=O)O)c1ccc(Cl)cc1 (stereo not given) | 3.36% |  |
| O=c1ccc2ccc(O)c(O)c2o1 | -0.0541% |  |
| CCC1=C(C)CN(C(=O)NCCc2ccc(S(=O)(=O)NC(=O)NC3CCC(C)CC3)cc2)C1=O (stereo not given) |  | inactive |
| O=C(O)c1cccc(-c2noc(-c3ccccc3F)n2)c1 |  | 1.55 µM (active) |
| CCOc1cc(CC(=O)N[C@@H](CC(C)C)c2ccccc2N2CCCCC2)ccc1C(=O)O | 4.71% |  |
| CN(C)[C@@H](CCOc1cccc2ccccc12)c1ccccc1 |  | 347 nM (active) and 849 nM (active) |
| CN(C)C(=O)COC(=O)Cc1ccc(OC(=O)c2ccc(N=C(N)N)cc2)cc1 | 1.47% |  |
| Cc1c(OCC(F)(F)F)ccnc1CS(=O)c1nc2ccccc2[nH]1 (stereo not given) |  | 389 nM (active) and 1.07 µM (active) |
| CCCCC(CC)COC(=O)C(C#N)=C(c1ccccc1)c1ccccc1 (stereo not given) |  | 1.23 µM (active) and 3.38 µM (active) |
| Cc1nccn1CC1CCc2c(c3ccccc3n2C)C1=O (stereo not given) |  | 11 µM (active) and 13.5 µM (active) |
| O=C(O)c1cn(-c2ccc(F)cc2)c2cc(N3CCNCC3)c(F)cc2c1=O | 7.47% [at 23.9 µM] |  |
| O=c1c(O)c(-c2ccc(O)cc2O)oc2cc(O)cc(O)c12 | -16.7% |  |
| CC(C)[C@H](N)C(=O)OCCOCn1cnc2c(=O)[nH]c(N)nc21 |  | inactive |
| Cc1cccc(CN2CCN(C(c3ccccc3)c3ccc(Cl)cc3)CC2)c1 (stereo not given) |  | 2.45 µM (active) |
| CCc1nc(N)nc(N)c1-c1ccc(Cl)cc1 |  | 12.3 µM (active) |
| O=C(O)CCNC(=O)c1ccc(N=Nc2ccc(O)c(C(=O)O)c2)cc1 | -2.99% |  |
| Cc1ncc([N+](=O)[O-])n1CC(C)O (stereo not given) | 13.5% |  |

| Structure (SMILES) | activity change, negative = inhibition | Potency |
| --- | --- | --- |
| COc1ccc(C2(C#N)CCC(C(=O)O)CC2)cc1OC1CCCC1 (stereo not given) | -18.3% |  |
| CC(S)C(=O)NCC(=O)O (stereo not given) | 7.09% |  |
| CC1Cc2ccccc2N1NC(=O)c1ccc(Cl)c(S(N)(=O)=O)c1 (stereo not given) | -3.54% |  |
| CCCCCCCCOc1ccccc1C(=O)Nc1ccc(C(=O)OCC[N+](C)(CC)CC)cc1 |  | 17.4 µM (active) |
| Cc1cccc(C)c1OCC(=O)N[C@@H](Cc1ccccc1)[C@@H](O)C[C@H](Cc1ccccc1)NC(=O)[C@H](C(C)C)N1CCCNC1=O |  | 13.8 µM (active) |
| COC(=O)[C@H](Cc1ccccc1)NC(=O)[C@@H](N)CC(=O)O (H-Asp-Phe-OMe) | -0.443% |  |
| Cc1nc(Nc2ncc(C(=O)Nc3c(C)cccc3Cl)s2)cc(N2CCN(CCO)CC2)n1 | 3.82% |  |
| COCCCN1CCC(NC(=O)c2cc(Cl)c(N)c3c2OCC3)CC1 |  | 3.47 µM (active) |
| Cc1cc2cc3c(C)cc(=O)oc3c(C)c2o1 | 2.84% |  |
| C[C@@H](c1ncncc1F)[C@](O)(Cn1cncn1)c1ccc(F)cc1F | -15.9% |  |
| CC(C)c1ccc2oc3nc(N)c(C(=O)O)cc3c(=O)c2c1 |  | 13.8 µM (active) |
| Cc1ccc(C)c(OCCCC(C)(C)C(=O)O)c1 | 7.63% |  |
| Cc1ccc(S(=O)(=O)NC(=O)NN2CC3CCCC3C2)cc1 (stereo not given) | -0.101% |  |
| O=C(O)c1cc(=O)c2c(OCC(O)COc3cccc4oc(C(=O)O)cc(=O)c34)cccc2o1 | 8.42% |  |
| Nc1cc(C(Cl)=C(Cl)Cl)c(S(N)(=O)=O)cc1S(N)(=O)=O | 0.466% |  |
| CCC(C)(Oc1ccc(C2(c3ccc(OC(C)(CC)C(=O)O)cc3)CCCCC2)cc1)C(=O)O (stereo not given) | 5.88% |  |
| CN(c1nccc(=O)[nH]1)C1CCN(c2nc3ccccc3n2Cc2ccc(F)cc2)CC1 |  | 12.3 µM (active) |
| CS(=O)(=O)OCCCCOS(C)(=O)=O | 9.12% |  |
| C=CCc1cc(OC)c(O)c(C(=O)NCCO)c1 |  | inactive |
| Cc1cc(=O)c2c(O)c3c(O)cc(=O)c4c3c3c(cc(O)c1c23)C(C)(C)C=4O | 5.75% [at 23.9 µM] |  |
